From PubChem
Sfp PPTase inh – inhibitors of Bacillus subtilis Sfp phosphopantetheinyl transferase | Q9F4F7 | 3.5% of 310,000 active | Potency, µM, inactives show largest response in the series, negative = inhibition, hits mostly inhibitors | Biochemical Sfp PPTase activity, qHTS | AID 1490;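 note: the enzyme is Sfp with the accession as filed and its product quenches rhodamine fluorescence; 0% = enzyme reaction without inhibitor and -100% = no enzyme wells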
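Fluorescence-quenching assay with 15 nM Sfp, 5 uM rhodamine-CoA and 12.5 uM BHQ-2-labelled ybbR peptide in pH 7.6 Hepes/MgCl2 buffer. Enzyme was pre-incubated with compound for 15 min at room temperature. Rate was taken from the 30-min fluorescence change (525/598 nm).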
BAZ2B inh – inhibitors of human BAZ2B bromodomain; Q9UIF8; Potency, µM (highest dose often 114 µM), without a hit: at the highest dose activity change, negative = inhibition, actives largely listed as inhibitors; 4.4% of 360,000 active; AlphaScreen BAZ2B-H3K14Ac peptide displacement; AID 504333; note: % is set by controls: 0 for no effect and ±100 for the full control effect; nearly all actives have a fitted effect of over 60% in size
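Compounds, titrated to a top concentration of 110 uM, were incubated 30 min at room temperature with preformed BAZ2B/acetyl-K14 H3 peptide complex (50 nM each). Proximity signal was measured by AlphaScreen after 20 min with beads.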
JMJD2A Tudor – inhibitors of human JMJD2A Tudor domain; 4.4% of 390,000 active; AlphaScreen JMJD2A-Tudor / H3K4me3 peptide binding; AID 504339; Potency, µM (top dose mostly 114 µM), without a hit: at the highest dose activity change, negative = inhibition, actives largely listed as inhibitors; O75164; note: % is set by controls: 0 for no effect and ±100 for the full control effect; nearly all actives have a fitted effect of over 50% in size
Target sequence (O75164 whole entry, looked up, the tested form may be a part): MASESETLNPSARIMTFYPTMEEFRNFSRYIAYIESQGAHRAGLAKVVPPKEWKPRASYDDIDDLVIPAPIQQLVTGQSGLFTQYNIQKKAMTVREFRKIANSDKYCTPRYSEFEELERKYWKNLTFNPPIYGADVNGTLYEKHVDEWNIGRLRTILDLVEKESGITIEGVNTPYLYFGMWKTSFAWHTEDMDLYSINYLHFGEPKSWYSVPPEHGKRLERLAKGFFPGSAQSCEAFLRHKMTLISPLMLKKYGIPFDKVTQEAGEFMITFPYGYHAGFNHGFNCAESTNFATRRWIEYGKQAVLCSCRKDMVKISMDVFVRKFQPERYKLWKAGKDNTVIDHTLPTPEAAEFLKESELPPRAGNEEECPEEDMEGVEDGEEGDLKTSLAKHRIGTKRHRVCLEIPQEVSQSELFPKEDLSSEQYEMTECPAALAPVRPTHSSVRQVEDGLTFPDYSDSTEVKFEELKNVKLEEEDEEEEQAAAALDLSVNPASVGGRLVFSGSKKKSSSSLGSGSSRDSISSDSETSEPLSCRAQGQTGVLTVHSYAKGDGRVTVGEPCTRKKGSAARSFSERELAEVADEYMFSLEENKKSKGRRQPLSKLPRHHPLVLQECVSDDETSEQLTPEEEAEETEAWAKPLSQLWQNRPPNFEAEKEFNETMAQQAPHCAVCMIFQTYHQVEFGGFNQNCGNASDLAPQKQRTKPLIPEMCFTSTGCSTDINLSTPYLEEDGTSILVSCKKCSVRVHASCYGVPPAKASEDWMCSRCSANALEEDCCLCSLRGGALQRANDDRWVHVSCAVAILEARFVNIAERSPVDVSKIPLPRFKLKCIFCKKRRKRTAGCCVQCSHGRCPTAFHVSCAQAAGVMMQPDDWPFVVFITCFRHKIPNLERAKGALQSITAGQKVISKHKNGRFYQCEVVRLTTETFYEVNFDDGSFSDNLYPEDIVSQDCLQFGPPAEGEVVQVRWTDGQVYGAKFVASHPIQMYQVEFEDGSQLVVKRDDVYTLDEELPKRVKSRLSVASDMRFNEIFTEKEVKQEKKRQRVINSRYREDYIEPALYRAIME
PLK1 PBD inh – inhibitors of human PLK1 polo-box domain binding | P53350 | Plk1 PBD binding of FITC phosphopeptide, fluorescence polarization | Potency, µM, for inactives: max response, negative = inhibition, usual class: inhibitors | 2.8% of 360,000 active | AID 720504; note: series mostly up to about 57 µM; % is set by controls: 0 for no effect and ±100 for the full control effect; nearly all actives have a fitted effect of over 65% in size
G9a inh – G9a (human) methyltransferase inhibition | G9a H3K9 monomethylation, AlphaScreen, 2 h | Potency, µM (highest dose often 102 µM), for the others: top-dose activity, negative = inhibition, hits mostly inhibitors | 8.8% of 350,000 active | AID 504332; note: % is set by controls: 0 for no effect and ±100 for the full control effect; nearly all actives have a fitted effect of over 75% in size
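G9a (20 nM) preincubated 15 min RT with compounds, then 500 nM biotinylated H3K9 peptide and 20 uM SAM added; 2 h RT reaction. Monomethyl-H3K9 product detected by AlphaScreen with anti-H3K9me1 antibody, streptavidin donor and anti-rabbit IgG acceptor beads.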
HP1b binding inh – blocks HP1-beta chromodomain binding to methylated histone tails. P83916. AlphaScreen HP1-beta / biotin-H3K9me3 peptide binding. Potency, µM (series often up to 114 µM), inactives show at the highest dose activity change, negative = inhibition, hits mostly inhibitors. 0.56% of 390,000 active. AID 540317; note: nearly all actives have a fitted effect of over 70% in size
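HP1-beta protein (50 nM final) preincubated 30 min at room temperature with biotinylated H3(1-18)K9me3 peptide (50 nM) in PBS pH 7.4, 0.01% Tween-20, then compound added for 30 min. AlphaScreen streptavidin donor/nickel chelate acceptor beads (10 ug/mL final), 30 min dark, luminescence read.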
An asterisk follows results filed as active; ? = inconclusive; . = not tested or not shown; [ ] = dose if it differs, or a comment. Sampled rows, rich in hits. Any-hit rate of the full collection: about 12%. Calls come from the whole dose curve; as a rule, active = well fitted curve in the direction sought with a large enough effect; inconclusive = small, poorly fitted or top-dose-only effect, or another doubt; inactive = no such curve, though single readings can be large; an effect the other way counts as inactive or inconclusive. Potency is the fitted concentration of half-maximal effect.

SMILES	Sfp PPTase inh	BAZ2B inh	JMJD2A Tudor	PLK1 PBD inh	G9a inh	HP1b binding inh
COc1ccccc1C(=O)NS(=O)(=O)c1ccc(C)cc1	.	.	-13%	-6%	.	44%
CCCCn1c(=O)c2ccccc2n2c(=S)[nH]nc12	?	?	3.5µM*	27µM*	1.3µM*	-19%
COc1ccc2[nH]cc(CCNC(=O)COc3ccc4ccc(=O)oc4c3)c2c1	17%	-27%	-26%	3%	-6%[12.7 µM]	-1%
Cc1cc(N2CCCC2)nc2ccc(NC(=S)NC(C)C)cc12	-7%	-21%	-29%	?	?	13%
O=C(O)c1ccccc1-c1c2cc(I)c(=O)c(I)c-2oc2c(I)c(O)c(I)cc12	?	.	18µM*	23%	.	?
CCOC(=O)C(CC)Sc1ccc2nnc(-c3ccc(F)cc3)n2n1 (stereo not given)	.	.	1%[57.1 µM]	.	.	25%[57 µM]
CCOC(=O)C1=CCN(S(=O)(=O)c2ccccc2C)C1c1cccc(Br)c1 (stereo not given)	.	.	.	8%	.	.
O=C(O)c1ccc(N2CCc3ccccc32)c([N+](=O)[O-])c1	11%	?	-30%	-4%	?	-4%
Cc1ccc(C)c2sc(NC(=O)c3ccc(S(=O)(=O)N4CCC(C)CC4)cc3)nc12	.	-1%	1%	.	1%[59 µM]	31%[57 µM]
CCN(N)C(=S)Nc1ccc(F)cc1	-21%	-18%	-25%	-9%	?	19%
C=CC[C@@H]1C=C[C@H](O/N=C2\c3cc(OC)ccc3O[C@H](c3cccc(OC)c3)[C@H]2O)[C@H](CO)O1	-4%	.	.	.	.	.
O=C(Nc1ccc(Nc2ccncc2)cc1)c1ccc(Nc2ccnc3ccc([N+](=O)[O-])cc23)cc1	9%	-19%	100µM*	0%	.	-28%
CCc1ccc2nc(N(CCCN(C)C)C(=O)c3ccc(S(=O)(=O)N4CCc5ccccc5C4)cc3)sc2c1	63µM*	?	-14%	-3%	.	15%
CC(OC(=O)CNC(=O)c1cccs1)C(=O)Nc1ccc(S(N)(=O)=O)cc1 (stereo not given)	.	26%	-8%	-11%	-2%[0.501 µM]	16%
CN1CCN(C(=S)NC(=O)c2ccc(Cl)cc2)CC1	35µM*	56µM*	?	27µM*	28µM*	?
O=C(O)/C(=C/c1ccco1)NC(=O)c1ccc(Br)o1	-14%	-5%	-26%	-12%	45µM*	13%
CCCCCOC(=O)Cn1c(=O)c2c(nc(N3CCOCC3)n2C)n(C)c1=O	-3%	8%	?	-2%	10µM*	1%
CCCN1C/C(=C/c2ccc3c(c2)OCO3)C(=O)/C(=C/c2ccc3c(c2)OCO3)C1	40µM*	50µM*	22µM*	-23%	?	?
O=C(CN(Cc1ccco1)C(=O)CNS(=O)(=O)c1ccc(F)cc1)NCc1ccccc1	2%	-19%	-10%	-9%	15%	-6%
O=C(Nc1nc(-c2ccc(F)c(F)c2)cs1)C1=COCCO1	.	14%	-15%	-5%	-4%[12.7 µM]	29%
C#CCOCCOCCOCCNc1nc(N2CCN(C(=O)[C@H](CCCCN)n3cc(CN)nn3)CC2)nc(N2CCN(C(=O)[C@H](CCC(=O)O)n3cc(CN)nn3)CC2)n1	.	.	?	0%	.	37%
O=C(CCS(=O)(=O)c1ccccc1)NCCS(=O)(=O)c1ccccc1	8%	-16%	-20%	-9%	18%	24%
O=C1NCCN(CC2CCN(CCc3ccc(Cl)c(Cl)c3)CC2)C1=O	.	.	79µM*	-3%	.	-25%
CC(=O)Nc1ccc(S(=O)(=O)NNC(=O)COc2cccc(C)c2)cc1	79µM*	5%[57.1 µM]	50µM*	24µM*	6.3µM*	-21%
CCOC(=O)[C@]12CCCC=C1N(Cc1ccco1)C(=O)[C@H](CC(=O)N1CCCCC1)C2	.	.	.	-7%	.	.
SMILES	Sfp PPTase inh	BAZ2B inh	JMJD2A Tudor	PLK1 PBD inh	G9a inh	HP1b binding inh
COc1ccc(Nc2ncc3c(n2)CCN(Cc2ccccc2C)C3)c(OC)c1	.	?	-32%	.	?	7%
CCCc1nc(NC(=O)c2ccccc2)nc(NC(=O)c2ccccc2)n1	-11%	19%	-12%	-3%	71µM*	24%
NNc1ccc(Cl)c(C(=O)O)c1	-7%	-37%	-1%[11.4 µM]	30µM*	1.3µM*	39%
Cc1cnc(NC(=O)COc2ccccc2)s1	9%	-3%	89µM*	30µM*	2%[59 µM]	-9%
O=C(O)c1c(Cl)c(Cl)c(Cl)c(Cl)c1-c1c2cc(I)c(=O)c(I)c-2oc2c(I)c(O)c(I)cc12	14µM*	.	.	.	1.8µM*	.
COc1cc(-c2nnc(SC/C=C/c3ccccc3)n2N)cc(OC)c1OC	11%	-3%	-2%	-3%	-2%[12.7 µM]	12%
Cc1ccc(S(=O)(=O)N2CCN(c3nc(-c4cccs4)nc4ccccc34)CC2)c(C)c1	.	.	-7%	.	.	42%
Cc1cccc(NC(=O)Cn2c(O)c(N=NC(=O)c3ccccc3O)c3ccccc32)c1	?	79µM*	?	?	-6%[59 µM]	22%
Cc1ccc(S(=O)(=O)N2CCC(N3CCN(C)CC3)CC2)cc1Cl	6%	-2%	-11%	-9%	-20%	-13%
CCN(CC(=O)NC(=O)NCc1ccco1)Cc1ccccc1	.	-31%	-29%	-17%	?	-15%
COC(=O)c1c(NC(=O)C(C)(C)C)sc2c1C(C(=O)OC)CC2 (stereo not given)	-12%	1%	-10%	-10%	17%	42%
Cc1cc(C)c(S(C)(=O)=O)c(Oc2ccccc2C)n1	16%	2%	-23%[11.4 µM]	21µM*	10%	-6%
O=C(/C=C/c1ccc(F)cc1)c1ccccc1Br	-18%	51%	30%	-17%	0%	90%
N#Cc1nc(-c2ccccc2Cl)oc1NCc1ccco1	-13%	50µM*	?	-8%	?	-30%
CC(C)(C)c1n[nH]c(=S)n(/N=C/c2cccs2)c1=O	8%	-3%	-8%	-1%	-11%[59 µM]	40%
CCOc1ccc(S(=O)(=O)Nc2cc(SCC(=O)O)c(O)c3ccccc23)cc1	-84%	50µM*	22µM*	1.7µM*	?	13µM*
COc1cc(N/N=C(\C)c2ccc(N)cc2)nc(-c2ccccc2)n1	15%	32µM*	-34%	2%	45µM*	3%
CCCSCCCNC(=O)c1ccc2nc(Cc3ccccc3)oc2c1	.	-2%	-17%	.	-4%[59 µM]	19%[57 µM]
